# PubChem BioAssay (EPA / NIEHS)
# Records with an inconclusive call do not appear. Calls of active or inactive are those of the source. How the source made its calls: active means hit-call score of the fitted dose curve at least 0.9, where 1 is the maximum; inconclusive means response in the unintended direction; inactive means score below 0.9.
# Target: human Serotonin Transporter (SERT), SLC6A4 (gene 6532) (UniProt P31645)
# Experiment: NVS_TR_hSERT: NovaScreen (NVS) Transporter Assay for human Serotonin Transporter (SERT) (AID 2283372)
# Outline: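 Radioligand binding to native SERT in human platelet membranes, read by filter-based scintillation counting 1 h after dosing. Primary screen in duplicate at 25 uM; actives followed up in concentration series; loss of signal versus DMSO baseline.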
# human Serotonin Transporter (SERT), SLC6A4 (gene 6532), sequence (P31645 whole entry, looked up): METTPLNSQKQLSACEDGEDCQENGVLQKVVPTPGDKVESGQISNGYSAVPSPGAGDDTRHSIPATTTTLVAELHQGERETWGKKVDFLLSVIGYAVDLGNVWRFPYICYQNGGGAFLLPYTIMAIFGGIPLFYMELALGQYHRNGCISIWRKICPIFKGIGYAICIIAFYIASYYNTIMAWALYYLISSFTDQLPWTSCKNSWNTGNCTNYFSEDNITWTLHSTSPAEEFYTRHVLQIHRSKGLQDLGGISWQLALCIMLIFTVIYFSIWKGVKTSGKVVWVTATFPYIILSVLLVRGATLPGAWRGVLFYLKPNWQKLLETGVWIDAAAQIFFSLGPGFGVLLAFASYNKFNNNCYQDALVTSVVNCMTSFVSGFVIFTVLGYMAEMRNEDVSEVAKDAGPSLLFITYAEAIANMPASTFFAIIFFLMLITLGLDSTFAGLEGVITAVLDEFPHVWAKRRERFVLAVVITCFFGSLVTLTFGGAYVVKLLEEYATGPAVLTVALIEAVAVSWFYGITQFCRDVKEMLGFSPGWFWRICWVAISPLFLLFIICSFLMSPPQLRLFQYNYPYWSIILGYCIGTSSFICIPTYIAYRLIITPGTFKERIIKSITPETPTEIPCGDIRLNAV
Structure (SMILES),AC50,outcome
COc1ccc(OC(F)(F)F)cc1CN[C@H]1CCCN[C@H]1c1ccccc1,12.5 µM (active),
C/C=C/C=C/C(=O)O,,inactive
O=C(N[C@@H](c1ccccc1)[C@@H]1CCCCN1)c1cccc(C(F)(F)F)c1Cl,9.57 µM (active),

# System: rat Norepinephrine Transporter (NET), gene 83511
# Experiment: NVS_TR_rNET: NovaScreen (NVS) Transporter Assay for rat Norepinephrine Transporter (NET) (AID 2283373)
# Outline: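 Rat forebrain membranes; radioligand binding measured by filter-based scintillation counting 1 hour after dosing. Loss of specific binding versus DMSO baseline scored; primary screen in duplicate at 25 uM, actives followed up in concentration series.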
Structure (SMILES),AC50,outcome
CCc1nc(N)nc(N)c1-c1ccc(Cl)cc1,6.82 µM (active),
Cc1cc(Cc2ccc(N)c(C)c2)ccc1N,,inactive
CN(C)CCCN1c2ccccc2Sc2ccc(Cl)cc21,0.0781 µM (active),
CN(C)C(=O)NC1(c2ccccc2)CCN(CCC[C@]2(c3ccc(Cl)c(Cl)c3)CCCN(C(=O)c3ccccc3)C2)CC1,3.55 µM (active),
COc1ccc(OC(F)(F)F)cc1CN[C@H]1CCCN[C@H]1c1ccccc1,8.18 µM (active),
CSc1ccc(Oc2ccc(S(N)(=O)=O)cc2CN(C)C)cc1C,25 µM (active),
CCN(CC)CCOc1ccc(C(=C(Cl)c2ccccc2)c2ccccc2)cc1,10.2 µM (active),
NC(=Nc1ccccc1)Nc1ccccc1,,inactive

# Target: human Dopamine Transporter (DAT), SLC6A3 (gene 6531) (UniProt Q01959)
# Experiment: NVS_TR_hDAT: NovaScreen (NVS) Transporter Assay for human Dopamine Transporter (DAT) (AID 2283374);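 further: activity means loss of bound radioligand signal relative to DMSO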
# Outline: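 Test chemicals were first screened in duplicate at 25 uM, with actives retested as concentration series. Displacement of a specific radioligand from cell-free human dopamine transporter was measured after 1 h by filtration and scintillation counting.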
# human Dopamine Transporter (DAT), SLC6A3 (gene 6531), sequence (Q01959 whole entry, looked up): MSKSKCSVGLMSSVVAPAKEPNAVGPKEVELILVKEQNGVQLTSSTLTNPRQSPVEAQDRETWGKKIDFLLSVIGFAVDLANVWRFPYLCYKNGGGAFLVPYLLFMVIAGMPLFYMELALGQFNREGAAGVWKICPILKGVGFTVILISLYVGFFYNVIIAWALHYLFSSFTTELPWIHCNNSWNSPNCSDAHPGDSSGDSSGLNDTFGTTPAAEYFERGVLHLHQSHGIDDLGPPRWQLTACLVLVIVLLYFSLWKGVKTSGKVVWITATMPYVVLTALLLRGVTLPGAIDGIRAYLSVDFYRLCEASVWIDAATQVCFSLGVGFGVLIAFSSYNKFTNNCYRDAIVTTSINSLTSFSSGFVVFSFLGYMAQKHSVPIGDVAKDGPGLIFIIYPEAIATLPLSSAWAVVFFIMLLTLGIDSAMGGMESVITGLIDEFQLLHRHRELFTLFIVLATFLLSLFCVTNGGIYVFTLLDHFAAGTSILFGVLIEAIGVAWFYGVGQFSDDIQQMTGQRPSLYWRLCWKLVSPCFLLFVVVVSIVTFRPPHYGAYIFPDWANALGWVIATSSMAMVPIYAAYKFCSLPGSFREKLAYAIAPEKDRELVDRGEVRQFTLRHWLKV
Structure (SMILES),AC50,outcome
CCc1nc(N)nc(N)c1-c1ccc(Cl)cc1,0.754 µM (active),
O=C1NC(=O)C(c2ccccc2)(c2ccccc2)N1,5.81 µM (active),
Cn1cnc2c1c(=O)[nH]c(=O)n2C,,inactive
Cc1cc(Cc2ccc(N)c(C)c2)ccc1N,8.53 µM (active),
CN(C)CCCN1c2ccccc2Sc2ccc(Cl)cc21,4.24 µM (active),
CCCCC(CC)COP(=O)(OCC(CC)CCCC)OCC(CC)CCCC (configuration not stated),,inactive
CN(C)C(=O)NC1(c2ccccc2)CCN(CCC[C@]2(c3ccc(Cl)c(Cl)c3)CCCN(C(=O)c3ccccc3)C2)CC1,0.418 µM (active),
CC(C)NCC(O)c1ccc(O)c(O)c1 (configuration not stated),11.1 µM (active),
CCCCCCCCCCCCCCOS(=O)(=O)O,41 µM (active),
CSc1ccc(Oc2ccc(S(N)(=O)=O)cc2CN(C)C)cc1C,4.52 µM (active),
O=C1OC(c2ccc(O)cc2)(c2ccc(O)cc2)c2ccccc21,6.6 µM (active),
CC(C)OC(=O)C(C)(C)Oc1ccc(C(=O)c2ccc(Cl)cc2)cc1,,inactive
CC(COCC(C)OC(=O)c1ccccc1)OC(=O)c1ccccc1 (configuration not stated),19.2 µM (active),
Cc1cc(SC2=C(O)C[C@@](CCc3ccc(N)cc3)(C(C)C)OC2=O)c(C(C)(C)C)cc1CO,,inactive
O=C(N[C@@H](c1ccccc1)[C@@H]1CCCCN1)c1cccc(C(F)(F)F)c1Cl,12.2 µM (active),

# Target: rat Serotonin Transporter (SERT), Slc6a4 (gene 25553) (UniProt P31652)
# Experiment: NVS_TR_rSERT: NovaScreen (NVS) Transporter Assay for rat Serotonin Transporter (SERT) (AID 2283375)
# Outline: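 Steps: rat forebrain membranes dosed with chemical (25 uM duplicate primary; concentration series for actives); 1 h incubation; labelled ligand bound, filtered, counted by scintillation. Activity scored as signal loss vs DMSO.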
# rat Serotonin Transporter (SERT), Slc6a4 (gene 25553), sequence (P31652 whole entry, looked up): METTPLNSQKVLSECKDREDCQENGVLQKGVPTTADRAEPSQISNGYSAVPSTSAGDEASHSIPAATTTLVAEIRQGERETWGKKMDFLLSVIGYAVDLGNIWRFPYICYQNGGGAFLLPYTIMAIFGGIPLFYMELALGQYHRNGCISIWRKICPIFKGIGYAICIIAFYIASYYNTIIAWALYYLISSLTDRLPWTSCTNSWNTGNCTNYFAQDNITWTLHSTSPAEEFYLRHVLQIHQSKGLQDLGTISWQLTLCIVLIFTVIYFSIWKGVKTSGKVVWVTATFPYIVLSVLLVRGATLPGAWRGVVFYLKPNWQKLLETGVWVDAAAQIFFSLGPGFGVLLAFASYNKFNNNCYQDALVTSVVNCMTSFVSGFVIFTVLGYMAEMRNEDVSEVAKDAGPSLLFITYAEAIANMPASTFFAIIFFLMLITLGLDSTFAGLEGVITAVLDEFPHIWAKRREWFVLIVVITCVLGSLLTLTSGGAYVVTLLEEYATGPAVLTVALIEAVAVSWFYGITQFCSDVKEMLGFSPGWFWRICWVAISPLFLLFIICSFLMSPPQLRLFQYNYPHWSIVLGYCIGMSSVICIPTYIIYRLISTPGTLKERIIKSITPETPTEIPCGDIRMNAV
Structure (SMILES),AC50,outcome
CCc1nc(N)nc(N)c1-c1ccc(Cl)cc1,9.78 µM (active),
Cn1cnc2c1c(=O)[nH]c(=O)n2C,2.36 µM (active),
CN(C)CCCN1c2ccccc2Sc2ccc(Cl)cc21,2.55 µM (active),
COc1ccc(OC(F)(F)F)cc1CN[C@H]1CCCN[C@H]1c1ccccc1,11.7 µM (active),
CSc1ccc(Oc2ccc(S(N)(=O)=O)cc2CN(C)C)cc1C,0.00229 µM (active),
CCN(CC)CCOc1ccc(C(=C(Cl)c2ccccc2)c2ccccc2)cc1,7.45 µM (active),
Cc1cc(SC2=C(O)C[C@@](CCc3ccc(N)cc3)(C(C)C)OC2=O)c(C(C)(C)C)cc1CO,,inactive
O=C(N[C@@H](c1ccccc1)[C@@H]1CCCCN1)c1cccc(C(F)(F)F)c1Cl,7.98 µM (active),

# Target: human Norepinephrine Transporter (NET), SLC6A2 (gene 6530) (UniProt P23975)
# Experiment: NVS_TR_hNET: NovaScreen (NVS) Transporter Assay for human Norepinephrine Transporter (NET) (AID 2283377);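 further: cell-free membrane protein extracted from CHO cells expressing human NET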;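 on AC50: displacement of radioligand from human NET seen as loss of scintillation signal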
# Outline: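 Scintillation counts of filter-retained radioligand served as the readout, taken 1 h post-dosing in a cell-free CHO-derived system. Test chemicals ran first at 25 uM in duplicate; confirmed hits were retested across concentrations.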
# human Norepinephrine Transporter (NET), SLC6A2 (gene 6530), sequence (P23975 whole entry, looked up): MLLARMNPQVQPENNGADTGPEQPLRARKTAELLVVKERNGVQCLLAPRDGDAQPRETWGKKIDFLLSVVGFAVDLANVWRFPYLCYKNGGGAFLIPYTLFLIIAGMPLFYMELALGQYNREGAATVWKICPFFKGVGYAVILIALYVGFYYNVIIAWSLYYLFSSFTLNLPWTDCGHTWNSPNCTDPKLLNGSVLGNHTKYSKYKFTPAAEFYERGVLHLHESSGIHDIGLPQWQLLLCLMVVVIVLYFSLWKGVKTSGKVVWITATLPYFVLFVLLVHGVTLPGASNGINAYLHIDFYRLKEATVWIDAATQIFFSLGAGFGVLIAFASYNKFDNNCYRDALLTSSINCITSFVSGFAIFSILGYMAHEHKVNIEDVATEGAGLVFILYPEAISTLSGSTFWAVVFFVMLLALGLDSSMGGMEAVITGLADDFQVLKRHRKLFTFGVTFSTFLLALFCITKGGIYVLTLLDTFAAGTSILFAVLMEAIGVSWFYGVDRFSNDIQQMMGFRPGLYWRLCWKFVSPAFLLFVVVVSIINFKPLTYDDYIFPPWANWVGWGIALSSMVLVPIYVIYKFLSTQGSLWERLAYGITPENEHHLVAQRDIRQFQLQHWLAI
Structure (SMILES),AC50,outcome
COC(=O)[C@H]1[C@H]2C[C@@H]3c4[nH]c5cc(OC)ccc5c4CCN3C[C@H]2C[C@@H](OC(=O)c2cc(OC)c(OC)c(OC)c2)[C@@H]1OC,5.72 µM (active),
CCc1nc(N)nc(N)c1-c1ccc(Cl)cc1,2.23 µM (active),
O=Cc1ccccc1C=O,7.28 µM (active),
Nc1nc(=S)c2[nH]cnc2[nH]1,,inactive
Cc1cc(Cc2ccc(N)c(C)c2)ccc1N,6.22 µM (active),
CCc1cc(C2=C(C(=O)O)N(c3ccccc3C(F)(F)F)S(=O)(=O)c3ccccc32)cc2c1OCO2,,inactive
O=C(O)CN(CC(=O)O)CC(=O)O,,inactive
CN(C)C(=O)NC1(c2ccccc2)CCN(CCC[C@]2(c3ccc(Cl)c(Cl)c3)CCCN(C(=O)c3ccccc3)C2)CC1,0.124 µM (active),
CN(C)C(=O)NC1(c2ccccc2)CCN(CC[C@@]2(c3ccc(F)c(F)c3)CN(C(=O)c3ccccc3)CCO2)CC1,,inactive
COc1ccc(OC(F)(F)F)cc1CN[C@H]1CCCN[C@H]1c1ccccc1,11.1 µM (active),
CC(C)NCC(O)c1ccc(O)c(O)c1 (configuration not stated),,inactive
CCCCCCCCCCCCCCOS(=O)(=O)O,37.7 µM (active),
CSc1ccc(Oc2ccc(S(N)(=O)=O)cc2CN(C)C)cc1C,4.12 µM (active),
S=c1[nH]c2ccccc2s1,13.6 µM (active),
Cc1ccc(-c2cc(C(F)(F)F)nn2-c2ccc(S(N)(=O)=O)cc2)cc1,6.38 µM (active),
O=C(N[C@@H](c1ccccc1)[C@@H]1CCCCN1)c1cccc(C(F)(F)F)c1Cl,8.04 µM (active),
CCC(C)N(C)C(=O)c1cc2ccccc2c(-c2ccccc2Cl)n1 (configuration not stated),6.81 µM (active),
NC(=Nc1ccccc1)Nc1ccccc1,,inactive
